Out of some 16,000 compounds screened, about 2,600 (16%) were called active. About 20% were inconclusive and are not listed. A selection follows. Values without a mark were called inactive. The call rests on the fitted dose curve; in most records, active means well fitted curve in the direction sought with a large enough effect; inconclusive means small, poorly fitted or top-dose-only effect, or effect the other way; inactive means no such curve, though single readings can be large or run the other way.
molecular target: Cytochrome P450 2D6 (Homo sapiens) (UniProt P10635); assay: Cytochrome panel assay with activity outcomes; conditions: recombinant CYP, pro-luciferin dealkylation, luminescence, p450-cyp2d6; series mostly up to 57.1 µM; activity, negative = inhibition: at the top concentration
Sequence (P10635 whole entry, looked up): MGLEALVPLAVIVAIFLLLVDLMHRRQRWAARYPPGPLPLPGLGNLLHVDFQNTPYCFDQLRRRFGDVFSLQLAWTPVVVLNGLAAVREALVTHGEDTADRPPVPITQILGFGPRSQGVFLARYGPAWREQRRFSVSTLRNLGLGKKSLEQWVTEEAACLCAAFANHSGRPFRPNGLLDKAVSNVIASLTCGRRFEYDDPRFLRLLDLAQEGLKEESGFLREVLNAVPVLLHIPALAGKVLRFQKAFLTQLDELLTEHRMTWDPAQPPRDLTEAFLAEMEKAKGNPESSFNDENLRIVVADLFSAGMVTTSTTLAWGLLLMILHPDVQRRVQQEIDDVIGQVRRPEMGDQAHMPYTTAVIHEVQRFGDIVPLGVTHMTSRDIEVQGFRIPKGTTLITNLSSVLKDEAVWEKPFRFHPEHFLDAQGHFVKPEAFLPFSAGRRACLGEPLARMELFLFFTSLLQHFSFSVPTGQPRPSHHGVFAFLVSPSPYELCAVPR
On the % scale 0 is the no-effect control and ±100 the full control effect.

Row | SMILES | activity, negative = inhibition | AC50
1 | CC/C(=N/Nc1ccccc1)c1cnnc(SC)n1 | -10.2% (inactive) | –
2 | Cc1cnc(C(=O)OCC(=O)NC(C)C)cn1 | -1.58% (inactive) | –
3 | CC(C)CN1CCC2(CC1)CCN(C(=O)c1cnccn1)CC2 | – | 10 µM (active)
4 | CN(C)c1ncc2nc(-c3cccs3)c(=O)n(CCc3ccccc3)c2n1 | -3.61% (inactive) | –
5 | CCCn1nc2cc(C(=O)NCc3ccc4c(c3)OCO4)ccc2c1OCC | -40.6% (inactive) | –
6 | CN(Cc1ccco1)c1ccnc(-c2cccc(NS(C)(=O)=O)c2)n1 | – | 20 µM (active)
7 | CC(C)CCn1c(Oc2ccccc2Cl)nc2c1c(=O)n(C)c(=O)n2C | -16.4% (inactive) | –
8 | Cc1cccc(C)c1NC(=O)CSc1nc(C)c(CC(=O)c2ccc(Br)cc2)c(C)c1C#N | – | inactive
9 | CNc1ncnc2c1ncn2[C@H]1C[C@H](OP(=O)(O)O)[C@H](COP(=O)(O)O)O1 | – | 5.01 µM (active)
10 | O=C(NCc1ccco1)c1cc(C(=O)C2CC2)c[nH]1 | 4.02% (inactive) | –
11 | CCCNC(=O)OC[C@@H]1O[C@H](CCO/N=C(\C)CCN2CCc3nc(-c4ccccc4)c(-c4ccccc4)cc3C2)C=C[C@@H]1Oc1ccc(OC)cc1 | -6.26% [at 11.4 µM] | –
12 | Cn1c(CCC(=O)Nc2ccc(N3CCOCC3)cc2)nc(=O)c2ccccc21 | -12.1% (inactive) | –
13 | CCCN1CCC(=NNC(=O)c2ccc(Br)o2)CC1 | – | 7.08 µM (active)
14 | COC(=O)CN(c1ccccn1)S(=O)(=O)c1ccccc1 | 9.48% (inactive) | –
15 | COC(=O)/C=C\CCc1coc(/C=C\CNC(=O)OC)n1 | 8.58% [at 11.4 µM] | –
16 | CC1CC2=C(NC(=S)NC2c2ccc(F)cc2)/C(=C/c2ccc(F)cc2)C1 (stereo not given) | -6.34% (inactive) | –
17 | CC1(C)O[C@H]2C[C@@H]3[C@H]4CCC5=CC(=O)CC[C@@]5(C)[C@]4(F)[C@@H](O)C[C@@]3(C)[C@@]2(C(=O)CCl)O1 | -10.6% [at 25.6 µM] | –
18 | Cc1ccccc1Oc1ncnc2oc(-c3ccccc3)cc12 | -13.1% (inactive) | –
19 | CC(C)Oc1ccc(CNC(=O)CC(c2ccccc2)c2cc(Cl)ccc2O)cc1 (stereo not given) | – | 14.1 µM (active)
20 | COc1ccc(-c2cc(C(F)(F)F)nc(SCc3cccc(C(=O)O)c3)n2)cc1 | 22.7% (inactive) | –
21 | CC(=O)NCCNc1ncncc1-c1ccccc1C | -17.1% (inactive) | –
22 | CC(=O)Nc1sc2c(c1CN1CCN(C)CC1)CCCC2 | – | 12.6 µM (active)
23 | COc1ccccc1CN1CC[C@@]2(CCCN(C(=O)c3c(C)noc3C)C2)C1 | 15.2% (inactive) | –
24 | CN(C)CCSCCO | 7.16% [at 11.4 µM] | –
25 | CNS(=O)(=O)c1ccccc1C(=N)c1ccccc1 | 19.2% [at 11.4 µM] | –

Row | SMILES | activity, negative = inhibition | AC50
26 | COc1ccc(NC(=O)N2CCCC3(CCN(C(=O)c4csnn4)CC3)C2)cc1 | -0.507% (inactive) | –
27 | CCC(=O)N1CCc2cc(S(=O)(=O)NC(C(=O)NCc3ccc(F)cc3)C(C)C)ccc21 (stereo not given) | 0.907% (inactive) | –
28 | COc1cc(/C=C/C(=O)O)cc(S(=O)(=O)NCCCO)c1OC | -3.23% (inactive) | –
29 | C(/C=C\c1ccccc1)=Nc1ccc2c(c1)Cc1ccccc1-2 | -10.4% [at 11.4 µM] | –
30 | Cc1nn(C)c(Cl)c1NC(=O)OCc1ccc(F)cc1 | 1.19% (inactive) | –
31 | NCc1ccccc1CC(=O)N[C@@H]1C(=O)N2C(C(=O)O)=C(CSc3nnnn3CC(=O)O)CS[C@@H]12 | 5.45% [at 25.6 µM] | –
32 | CN(C)CCNc1ncnc2c1sc1nc(N3CCOCC3)c3c(c12)CC(C)(C)SC3 | -6.95% (inactive) | –
33 | CSc1ccccc1NC(=O)CSCc1ccc(C)cc1 | – | 14.1 µM (active)
34 | O=C(O)C1C2CCC(C2)C1C(=O)NCc1ccco1 (stereo not given) | -21% (inactive) | –
35 | COc1ccccc1CN1CCCC2(CCN(C(=O)c3cnccn3)CC2)C1 | – | 3.98 µM (active)
36 | COc1cc2c(cc1OC)/C(=C/C(=O)N1CCOCC1)NC(C)(C)C2 | – | 2.82 µM (active)
37 | O=C(O)CC(c1cccc2ccccc12)n1cccc1 (stereo not given) | – | inactive
38 | O=C(O)C1CCCN1C(=O)OCc1ccccc1 (stereo not given) | -3.43% (inactive) | –
39 | O=C(/C=C/c1ccccc1Cl)NCCN1CCOCC1 | -4.1% (inactive) | –
40 | Cc1cccc(NC(=S)NNC(=O)CCn2cc(C)cn2)c1 | -3.85% (inactive) | –
41 | COc1nc(OCCNC(C)=O)nc(N(C)C)n1 | 6.28% (inactive) | –
42 | COC(=O)Cn1nc(-c2ccccc2)n(-c2ccccc2)c1=S | -2.62% (inactive) | –
43 | CC(C)N(Cc1ccccc1)S(=O)(=O)c1n[nH]c(C(C)(C)C)n1 | 14.9% [at 11.4 µM] | –
44 | Cc1ccc(-c2ccc(/C=N\NC(=O)c3cc4c(ccc5ccccc54)o3)o2)cc1[N+](=O)[O-] | 7.58% (inactive) | –
45 | COC(Cn1c(C)c(C(C)=O)c(C(C)=O)c1C)OC | 17.2% (inactive) | –
46 | CCC(C)(C(=O)NC1CCCC1)N(Cc1ccco1)C(=O)c1ccccn1 (stereo not given) | 17.4% (inactive) | –
47 | O=C(Nc1nnc(C2CC2)s1)c1cc(S(=O)(=O)N2CCN(c3ccccc3)CC2)ccc1Cl | 28% (inactive) | –
48 | O=C(c1sc2ccccc2c1Cl)N1CCN(c2ccc(F)cc2)CC1 | -28% (inactive) | –
49 | CCn1c(SCC(=O)NC2CCCc3ccccc32)nnc1-c1cccs1 (stereo not given) | -25.5% (inactive) | –
50 | O=C(Nc1cccn(Cc2ccc(F)cc2)c1=O)NC1CCCCC1 | -13.3% (inactive) | –
